What is called viability is a read-out of living cells in per cent, often relative to untreated cells.

Inconclusive results are not listed. Values without a mark were called inactive. Calls of active or inactive are those of the source. Calls come from the whole dose curve; as a rule, active = well fitted cell-killing curve with a large enough effect; inconclusive = small, poorly fitted or top-dose-only effect, or effect the other way; inactive = no such curve, though single readings can be large or run the other way.

Here are results for 33 compounds from PubChem BioAssay (NCATS).
Potency is the fitted concentration of half-maximal effect.

The first test is described as follows: Quantitative High-Throughput drug screen in 47 multiple myeloma cell lines against the NCATS MIPE library collection: OPM1_PLB cell viability assay (AID 1918989). Note: nearly all actives have a fitted effect of over 40% in size. To be noted: CellTiter-Glo, 48 h; series mostly up to 45.8 µM; viability (% of control): at the top concentration. The gist of the method:
(§1)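 500 cells/well per myeloma line exposed to pinned MIPE 4.0 compounds for 48 h at 37 °C, 5% CO2. Viability read as ATP by CellTiter-Glo luminescence, normalised to DMSO-only (100%) and media-only (0%) wells.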
Background: In ATP-based viability assays light output follows the ATP content of the culture.
On to `Cc1cccc(Nc2nc(-c3ccncc3)cs2)c1`, for which the Potency is 14.8 µM (active). For the compound `CCN(CC)CCOc1ccc(C(=C(Cl)c2ccccc2)c2ccccc2)cc1`, the “viability (% of control)” value is 134%. Turning to `N#CC1(c2ccc(NC(=O)c3cccnc3NCc3ccncc3)cc2)CCCC1`, the Potency was 16.6 µM (active). Take `O=C(NC1CCOCC1)c1ccc(-c2cc(-c3cn[nH]c3-c3ccccn3)ccn2)cc1`: the “viability (% of control)” value is 122%. For `O=C1NC(=O)C(=Cc2ccc3c(c2)OC(F)(F)O3)S1`, the Potency is 7.43 µM (active). As to `CC(=O)OC1C(C)OC(Oc2c(-c3ccc(O)cc3)oc3cc(O)cc(O)c3c2=O)C(O)C1OC(C)=O` (stereo unspecified), the Potency is 10.5 µM (active).

Turning to `COc1ccc(-c2nc(N3CCOCC3)c3sc(CN(C)c4ncc(C(=O)NO)cn4)cc3n2)cn1`, the “viability (% of control)” value was 2.33%. Turning to `COc1ccc(C2CC(c3ccccc3)=NN2c2ccc(S(N)(=O)=O)cc2)cc1` (stereo unspecified), the Potency is 20.9 µM (active). Consider `Nc1ncnc2c1ncn2[C@@H]1O[C@@H](CO)[C@H](O)[C@H]1O`, for which the “viability (% of control)” value was 124%.

Consider `O=C(OCC#CCSc1nnc(-c2cccc3ccccc23)o1)c1cc2ccccc2s1`, for which the “viability (% of control)” value was 113%.

For the compound `Cc1cnc(C(=O)O)c[n+]1[O-]`, the “viability (% of control)” value was 131%. In the case of `O=C1C[C@@H](c2ccc(O)cc2)Oc2cc(O)cc(O)c21`, the “viability (% of control)” value is 125%.

In the case of `CC1(C)Cc2c(sc(NC(=S)NC(=O)c3ccccc3)c2C(=O)O)CO1`, the “viability (% of control)” value is 119%.

With `C[N+]1(C)[C@@H]2CC(OC(=O)[C@H](CO)c3ccccc3)C[C@H]1[C@H]1O[C@@H]12` (stereo partly specified), the “viability (% of control)” value is 128%. On to `CCC(CC)[C@H](NC(C)=O)[C@@H]1[C@H](O)[C@@H](C(=O)O)C[C@@H]1N=C(N)N`, for which the “viability (% of control)” value is 99.1%. Take `CC(C)C[C@H](CC(=O)O)C(=O)N[C@@H](Cc1c[nH]c2ccccc12)C(=O)N[C@@H](C)c1ccccc1`: the “viability (% of control)” value is 131%. On the same count and under the same terms, for `CNC(=O)c1ccc2cc(C3(O)CCn4cncc43)ccc2c1` (stereo unspecified) the value was 98.8%. Regarding `COc1ccc(Cc2ccc(NC(N)=O)cc2)cc1-c1cccc(Cl)c1`, the “viability (% of control)” value is 132%. `O=c1ccn([C@@H]2O[C@H](CO)[C@H](O)[C@H]2O)c(=O)[nH]1`: the “viability (% of control)” value was 140%. For `CC(C)C(=O)Oc1ccc(CO)cc1[C@H](CCN(C(C)C)C(C)C)c1ccccc1`, the “viability (% of control)” value is 88.6%.

For `NC(=O)c1ccc2nc(-c3ccc(Oc4ccc(Cl)cc4)cc3)[nH]c2c1`, the Potency is 6.62 µM (active).

A further test can be described thus: Quantitative High-Throughput drug screen in 47 multiple myeloma cell lines against the NCATS MIPE library collection: SKMM1_PLB cell viability assay (AID 1919863). Note: nearly all actives have a fitted effect of over 35% in size. The following applies: SKMM1 myeloma viability, CellTiter-Glo ATP, 48 h; viability: hits give low values. The gist of the method: as §1
As to `COc1cc(NC(=O)c2ccc(-c3ccc(Cl)cc3)o2)cc(OC)c1`, the viability is 155%. As for `Cc1ccc(C(C)(O)c2nc3ccccc3s2)c(C)c1` (stereo unspecified), the viability is 94%. Take `COc1cc(O)c2c(c1)C(=O)c1cc(C)cc(O)c1C2=O`: the viability is 131%.

On to `CC(C)(C)COc1ccc(-n2cc(C(=O)O)cn2)cc1C#N`, for which the viability was 120%. Take `NC(=O)NN=Cc1ccc([N+](=O)[O-])o1`: the viability is 122%.

Take `COc1cc(N2CCC(N3CCN(C)CC3)CC2)ccc1Nc1ncnc(Nc2ccccc2S(=O)(=O)C(C)C)n1`: the Potency was 23.5 µM (active). Turning to `c1ccc2c(-c3cnn4cc(-c5ccc(N6CCNCC6)cc5)cnc34)ccnc2c1`, the Potency is 9.35 µM (active).

Regarding `CC[C@H]1OC(=O)[C@H](C)[C@@H](O[C@H]2C[C@@](C)(OC)[C@@H](O)[C@H](C)O2)[C@H](C)[C@@H](O[C@@H]2O[C@H](C)C[C@H](N(C)C)[C@@H]2O)[C@](C)(O)C[C@@H](C)CN(C)[C@H](C)[C@@H](O)[C@]1(C)O`, the Potency is 16.6 µM (active). As for `CCOC(=O)O[C@]1(C(=O)OCCl)CC[C@@H]2[C@H]3CCC4=CC(=O)C=C[C@]4(C)[C@@H]3[C@@H](O)C[C@@]21C`, the viability was 124%. Still for that read-out and setting: for `N#Cc1ccc(NC(=O)Nc2ccccc2Br)c2n[nH]nc12` the value was 115%.

The nature of the next test: Quantitative High-Throughput drug screen in 47 multiple myeloma cell lines against the NCATS MIPE library collection: U266_ATCC cell viability assay (AID 1919864). Note: nearly all actives have a fitted effect of over 35% in size. To be noted: U266 myeloma viability, CellTiter-Glo ATP luminescence, 48 h; series mostly up to 45.8 µM; viability (% of DMSO control): at the top concentration. The method in brief: as §1
With `COc1cc(NC(=O)c2ccc(-c3ccc(Cl)cc3)o2)cc(OC)c1`, the Potency is 1.66 µM (active). For `Cc1cccc(Nc2nc(-c3ccncc3)cs2)c1`, the “viability (% of DMSO control)” value is 89.9%. On to `CCN(CC)CCOc1ccc(C(=C(Cl)c2ccccc2)c2ccccc2)cc1`, for which the Potency was 16.6 µM (active).

In the case of `N#CC1(c2ccc(NC(=O)c3cccnc3NCc3ccncc3)cc2)CCCC1`, the “viability (% of DMSO control)” value was 133%. `O=C1NC(=O)C(=Cc2ccc3c(c2)OC(F)(F)O3)S1`: the “viability (% of DMSO control)” value is 115%. As to `CC(=O)OC1C(C)OC(Oc2c(-c3ccc(O)cc3)oc3cc(O)cc(O)c3c2=O)C(O)C1OC(C)=O` (stereo unspecified), the Potency is 18.7 µM (active). As for `CC(C)(C)COc1ccc(-n2cc(C(=O)O)cn2)cc1C#N`, the “viability (% of DMSO control)” value was 128%. For `COc1ccc(C2CC(c3ccccc3)=NN2c2ccc(S(N)(=O)=O)cc2)cc1` (stereo unspecified), the “viability (% of DMSO control)” value was 105%.

Take `c1ccc2c(-c3cnn4cc(-c5ccc(N6CCNCC6)cc5)cnc34)ccnc2c1`: the Potency was 8.33 µM (active). With `Cc1cnc(C(=O)O)c[n+]1[O-]`, the “viability (% of DMSO control)” value was 123%. In the case of `COc1ccc(Cc2ccc(NC(N)=O)cc2)cc1-c1cccc(Cl)c1`, the Potency is 8.33 µM (active). In the case of `CC[C@H]1OC(=O)[C@H](C)[C@@H](O[C@H]2C[C@@](C)(OC)[C@@H](O)[C@H](C)O2)[C@H](C)[C@@H](O[C@@H]2O[C@H](C)C[C@H](N(C)C)[C@@H]2O)[C@](C)(O)C[C@@H](C)CN(C)[C@H](C)[C@@H](O)[C@]1(C)O`, the Potency was 9.35 µM (active). On to `NC(=O)c1ccc2nc(-c3ccc(Oc4ccc(Cl)cc4)cc3)[nH]c2c1`, for which the “viability (% of DMSO control)” value is 90.3%.

For the compound `CC=CCC(C)C(O)C1C(=O)NC(CC)C(=O)N(C)CC(=O)N(C)C(CC(C)C)C(=O)NC(C(C)C)C(=O)N(C)C(CC(C)C)C(=O)NC(C)C(=O)NC(C)C(=O)N(C)C(CC(C)C)C(=O)N(C)C(CC(C)C)C(=O)N(C)C(C(C)C)C(=O)N1C` (stereo unspecified), the “viability (% of DMSO control)” value was 121%. In the case of `CC(C)OC(=O)C(C)(C)Oc1ccc(C(=O)c2ccc(Cl)cc2)cc1`, the Potency is 11.8 µM (active).
